High-throughput results as filed in PubChem BioAssay.
Shown are actives, neighbours in structure and some others; about 3.5% of the full set was active somewhere.
UGM FP inh = M. tuberculosis UGM enzyme inhibitors, primary screen, biochemical, fluorescence polarization, single point; UDP-galactopyranose mutase (Mycobacterium tuberculosis (strain ATCC 25618 / H37Rv)), …; purified UGM, fluorescence polarization probe displacement; inhibition, % at 10 µM; 0.06% of 320,000 active; AID 504406, 2011; in the data active = inhibition above about 10%, passing the limit was not always enough
Target sequence (P9WIQ1 whole entry, looked up): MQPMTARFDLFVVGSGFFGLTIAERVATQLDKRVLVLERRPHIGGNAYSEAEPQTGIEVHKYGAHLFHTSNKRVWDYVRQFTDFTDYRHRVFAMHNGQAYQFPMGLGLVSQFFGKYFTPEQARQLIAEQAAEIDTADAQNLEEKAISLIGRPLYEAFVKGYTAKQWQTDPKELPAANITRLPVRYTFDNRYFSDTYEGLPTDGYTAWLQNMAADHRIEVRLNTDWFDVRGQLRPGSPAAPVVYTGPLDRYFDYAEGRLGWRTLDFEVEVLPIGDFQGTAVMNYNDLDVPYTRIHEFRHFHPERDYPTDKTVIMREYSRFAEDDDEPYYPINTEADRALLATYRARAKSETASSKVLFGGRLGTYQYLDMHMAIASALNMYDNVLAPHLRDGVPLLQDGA
GDH-TPI counter-1 = GDH-TPI coupling enzyme inhibitors, primary screen, artefact control for M. tuberculosis FBA inhibitor project, biochemical, absorbance, full deck; 1.2% of 360,000 active; inhibition, % at 4.8 µM; GDH-TPI coupled enzyme counterscreen, NADH absorbance; AID 588335, 2011; in the data active = inhibition above about 30%
Rv3671c inh = Rv3671c serine protease inhibitors, primary screen, biochemical, fluorescence polarization, M. tuberculosis H37Rv; inhibition, % at 5.96 µM; 0.048% of 320,000 active; in the data active = inhibition above about 38%;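 also: extracellular domain of Rv3671c used as enzyme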
FBA Mtb inh = Mtb FBA enzyme inhibitors, primary screen, biochemical, fluorescence, strain H37Rv; purified M. tuberculosis FBA, fluorescence read-out; inhibition, % at 1 µM; 2.3% of 360,000 active; AID 588726, 2011
Mtb FBA inh conf = M. tuberculosis aldolase blockers, biochemical, fluorescence, strain H37Rv, confirmation | shares compounds with FBA Mtb inh | purified M. tuberculosis FBA, fluorescence read-out | inhibition, % at 1 µM | 78% of 5,600 active
GDH-TPI counter-2 = GDH-TPI coupling enzyme inhibitors, artefact control for M. tuberculosis FBA inhibitor project, biochemical, fluorescence, high throughput. 81% of 5,600 active. AID 652141, 2013. shares compounds with FBA Mtb inh. inhibition, % at 1 µM. GDH-TPI coupled enzyme counterscreen; in the data active = inhibition above about 10%
Of the large screens only hits and unclear results are named; the others gave an inactive call (follow-up assays come after a bar, where shown). Rule as the data show it, unless noted: active = inhibition above about 27%; inactive = the rest.

COc1ccc(/C=N\NC(=O)CCc2c(C)n[nH]c2C)c(OC)c1OC	none
OC(c1cccc(Cl)c1)c1ncc(-c2cccc(C(F)(F)F)c2)[nH]1 (configuration not stated)	none (no result: UGM FP inh, Rv3671c inh)
Cc1csc2ncc(C(=O)NCc3ccco3)c(=O)n12	FBA Mtb inh 35.5 | Mtb FBA inh conf 124.0 | GDH-TPI counter-2 114.5
CCCCNc1c(-c2ccc(SC(C)CC)cc2)nc2ccccn12 (configuration not stated)	FBA Mtb inh 56.9 | Mtb FBA inh conf 82.8 | GDH-TPI counter-2 71.7
O=c1[nH]c(N2CCOCC2)cc2ccccc12	FBA Mtb inh 45 | Mtb FBA inh conf 144 | GDH-TPI counter-2 100
CCN(CC)S(=O)(=O)c1cccc(C(=O)Oc2cccc(NC(=O)c3cccs3)c2)c1	none
COc1ccc(NC(=O)NNC(=O)c2ccc3ccccc3c2O)c(OC)c1	FBA Mtb inh 40 | Mtb FBA inh conf 52 | GDH-TPI counter-2 44
Cc1nc2c(C(=O)N3CCCC3)cnn2c(C)c1Cc1c(F)cccc1Cl	none
O=C(COC(=O)/C=C/c1ccc([N+](=O)[O-])cc1)NCC1CCCCC1	none
Cc1ccc(C(=O)NC(C)C2CC3CCC2C3)c(C)c1 (configuration not stated)	none
Cc1cc(OCC(=O)NCCCn2ccnc2)c2c(C)cc(=O)oc2c1	FBA Mtb inh 78 | Mtb FBA inh conf 108 | GDH-TPI counter-2 74
Cc1c(NC(=S)N/N=C/c2ccc(N(C)C)cc2)c(=O)n(-c2ccccc2)n1C	GDH-TPI counter-1 33.2, FBA Mtb inh 33.0 | Mtb FBA inh conf 115.9 | GDH-TPI counter-2 87.5
O=C(CSCc1nc2scc(-c3cccs3)c2c(=O)[nH]1)Nc1ccccn1	FBA Mtb inh 34 | Mtb FBA inh conf inactive | GDH-TPI counter-2 inactive
CCOC(=O)N1CCC(NC(=O)c2ccc3c(c2)N=C(C)c2c(C)ccc(C)c2S3)CC1	none
Cc1noc(C)c1-c1ccc(C(=O)NCc2cccnc2)c2occc12	none (no result: UGM FP inh, Rv3671c inh)
Cc1cncc(NCc2ccc3c(c2)OCO3)n1	none (no result: UGM FP inh, Rv3671c inh)
CC1(C(=O)NCc2cccc(Cl)c2)Cc2c(-c3ccc4c(c3)OCO4)ccnc2O1 (configuration not stated)	FBA Mtb inh 30 (no result: UGM FP inh, Rv3671c inh) | Mtb FBA inh conf inactive | GDH-TPI counter-2 21
O=c1cc(-c2cccs2)oc2ccc(Cl)cc12	GDH-TPI counter-1 37.6, FBA Mtb inh 37.8 | Mtb FBA inh conf 155.8 | GDH-TPI counter-2 119.5
Cc1csc2ncc(C(=O)Nc3ccon3)c(=O)n12	FBA Mtb inh 54.8 | Mtb FBA inh conf 123.9 | GDH-TPI counter-2 105.0
Cc1nc2c(C)cccn2c(=O)c1NC(=O)c1ccco1	none
COC(=O)C1=C(C)NC(=O)NC1c1ccc(N2CCC(c3ccccc3)=N2)cc1 (configuration not stated)	FBA Mtb inh 78 | Mtb FBA inh conf 109 | GDH-TPI counter-2 78
COCCCNc1nc2ccccc2nc1NS(=O)(=O)c1cc(Cl)ccc1Cl	none
Cc1ccc(S(=O)(=O)Nc2nc3ccccc3nc2NCC2CCCO2)c(C)c1 (configuration not stated)	FBA Mtb inh 29.5 | Mtb FBA inh conf 108.1 | GDH-TPI counter-2 91.7
COc1ccc(CCNC(=O)c2ccc3c(c2)N(Cc2ccc(C)cc2)CCS3)cc1OC	FBA Mtb inh 54 | Mtb FBA inh conf 64 | GDH-TPI counter-2 51
COCC(C)OC(=O)c1c(N)n(CC(C)C)c2nc3ccccc3nc12 (configuration not stated)	FBA Mtb inh 99 | Mtb FBA inh conf inactive | GDH-TPI counter-2 inactive
O=C(/C=C/c1ccccc1)Nc1scc(-c2ccccc2)c1C(=O)O	none (no result: UGM FP inh, Rv3671c inh)
CC(=O)Nc1ccc2nc(-c3ccccc3)cn2c1	FBA Mtb inh 38.2 | Mtb FBA inh conf active | GDH-TPI counter-2 183.9
CCN1CCCC1CNC(=O)c1cc2cc(F)ccc2[nH]1 (configuration not stated)	FBA Mtb inh 30 | Mtb FBA inh conf active | GDH-TPI counter-2 active
Fc1cccc(CCNCc2ccccn2)c1	FBA Mtb inh 29.8 | Mtb FBA inh conf 86.6 | GDH-TPI counter-2 81.6
COc1ccc(NC(=O)c2cc3c(=O)n4ccccc4nc3n2C)c(OC)c1	none
Cc1ccn2cc(-c3ccc(NS(=O)(=O)c4ccccc4)cc3)nc2c1	none (no result: UGM FP inh)
Cc1cc(=O)oc2c(C)c(OC3CCCCC3=O)ccc12 (configuration not stated)	FBA Mtb inh 39 | Mtb FBA inh conf active | GDH-TPI counter-2 192
Cn1cc(CCC(=O)N2CCCC(N3CCN(c4ccccc4F)CC3)C2)cn1 (configuration not stated)	none
COc1ccc(OC)c(/C=N/NC(=O)C(=O)N/N=C/c2cc(OC)ccc2OC)c1	none
CCCCCCSc1ccc(-c2nc3ccc(C)cn3c2NCc2ccccc2)cc1OC	FBA Mtb inh 37.8 | Mtb FBA inh conf 146.3 | GDH-TPI counter-2 109.7
Nc1ccccc1C(=O)NC1CCCNC1=O (configuration not stated)	FBA Mtb inh 61 | Mtb FBA inh conf active | GDH-TPI counter-2 active
O=C(NN1C(=O)NC2(CCCCC2)C1=O)c1ccc(-c2ccc(Cl)cc2)o1	FBA Mtb inh 35 | Mtb FBA inh conf 157 | GDH-TPI counter-2 124
S=c1[nH]c(-c2ccccc2)cn1/N=C/c1cccs1	GDH-TPI counter-1 40.0, FBA Mtb inh 30.8 | Mtb FBA inh conf 151.7 | GDH-TPI counter-2 126.3
COc1ccc(CN2CCC2(C)C(=O)Nc2cnc3ccccc3c2)c2ccccc12 (configuration not stated)	none (no result: UGM FP inh, Rv3671c inh)
CCOc1ccc(Cl)cc1C1=CC(=O)C[C@H](c2ccc(OC)cc2)C1	none
CCC(C)Sc1cc(-c2nc3ccccn3c2NC2CCCCC2)ccc1OC (configuration not stated)	FBA Mtb inh 33.9 | Mtb FBA inh conf 87.4 | GDH-TPI counter-2 78.2
COC(=O)Cc1cc(=O)n2c(nc3ccccc32)[nH]1	FBA Mtb inh 65.0 | Mtb FBA inh conf 34.7 | GDH-TPI counter-2 17.7
COCCNC(=O)Cc1c(C)c2c(cc(C)c3c(C(C)(C)C)coc32)oc1=O	FBA Mtb inh 43 | Mtb FBA inh conf 70 | GDH-TPI counter-2 65
CCn1cc(CCCC(=O)NCc2ccc(OC)cc2)c2ccccc21	none (no result: Rv3671c inh)
CCn1ncc(Br)c1C(=O)Nc1c(C)nn(Cc2c(F)c(F)c(F)c(F)c2F)c1C	none (no result: Rv3671c inh)
COc1ccc2nc(Nc3nc(C)c(C(C)=O)s3)sc2c1	none
